From PubChem BioAssay (NCATS)
Results filed as inconclusive are left out. A call without a number means that no potency is given here. Unmarked numbers belong to inactive results. Active and inactive are the calls of the source. Calls come from the whole dose curve; as a rule, active = well fitted inhibition curve with a large enough effect; inconclusive = small, poorly fitted or top-dose-only effect; inactive = no such curve, though single readings can be large or run the other way.

Key:
[1] = test system: Zika virus NS2B-NS3 protease (unlinked complex); test: Primary screen GU Rhodamine qHTS for Zika virus inhibitors: Unlinked NS2B-NS3 protease assay (AID 1347159); note: nearly all actives have a fitted effect of over 60% in size
Procedure, shortened: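 Compounds, tested up to 114 microM, were incubated for 15 minutes with 25 nM unlinked NS2B-NS3 protease at pH 8.0. Cleavage of 1.5 microM Rhodamine110 substrate was then followed by fluorescence for 15 minutes.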

[2] = test system: Zika virus NS2B-NS3 protease (linked construct); test: Primary screen NINDS Rhodamine qHTS for Zika virus inhibitors (AID 1347160); note: nearly all actives have a fitted effect of over 55% in size
Procedure, shortened: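 Percent inhibition, normalized to uninhibited and enzyme-free controls, is fitted to a 4-parameter Hill equation. Fluorescence change comes from a 15-min cleavage of 1.5 microM bis-peptide Rhodamine110 substrate by 25 nM linked NS2B-NS3 at room temperature.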
Potency is the fitted concentration of half-maximal effect.

| SMILES | Potency [1] | Potency [2] | activity change, negative = inhibition [1] | activity change, negative = inhibition [2] |
| --- | --- | --- | --- | --- |
| O=S(=O)(N[C@H]1CCCC[C@@H]1N1CCOCC1)c1ccc(Cl)cc1 | inactive | inactive |  |  |
| CN(C)CCn1cc(-c2ccc(F)cc2)c(-n2cccc2)n1 | inactive | inactive |  |  |
| CNc1nc(Nc2ccc(C(=O)N3CCOCC3)cc2OC)nc2[nH]cc(Cl)c12 | inactive | inactive |  |  |
| CCCCOC(=O)NS(=O)(=O)c1sc(CC(C)C)cc1-c1ccc(Cn2ccnc2)cc1 | 31.6 µM (active) | inactive |  |  |
| O=C(Nc1ccc(N(Cc2ccsc2)C(=O)Cn2nnc3ccccc32)cc1)C1CC1 | inactive | inactive |  |  |
| Cc1ccccc1C(C(=O)NC1CCCCC1)N(C(=O)Cn1cnc2ccccc21)c1cccc(F)c1 (stereo not given) | inactive | inactive |  |  |
| CC#CC(=O)Nc1ccc2ncnc(Nc3cccc(Br)c3)c2c1 | inactive | inactive |  |  |
| COC1CC(O[C@H]2CC[C@]3(C)C4CC[C@@]5(C)C(=O)[C@]4(CC[C@@H]3C2)CC[C@@H]5C2=CC(=O)OC2)OC(C)C1OC1OC(COC2OC(CO)C(O)C(O)C2O)C(O)C(O)C1O (stereo not given in full) | inactive | inactive |  |  |
| C=C1CC2[C@@]3(C)C=CC(=O)C(C)(C)C3=C(O)C(=O)[C@@]2(C)C2(C(=O)OC)C(=O)C(C)OC(=O)[C@@]12C (stereo not given in full) | inactive | inactive |  |  |
| O=C(NCCN1CCN(c2cccc3c2OCCO3)CC1)c1ccc(F)cc1 | inactive | inactive |  |  |
| COc1nc2ccc(Br)cc2cc1[C@@H](c1ccccc1)[C@@](O)(CCN(C)C)c1cccc2ccccc12 | inactive | inactive |  |  |
| Cn1cc(-c2cnn3c(N)c(Br)c(C4CCCNC4)nc23)cn1 (stereo not given) | inactive | inactive |  |  |
| CN1CCN(c2ccc(-c3cccc(CN4CCOCC4)c3)cc2NC(=O)c2c[nH]c(=O)cc2C(F)(F)F)CC1 | inactive | inactive |  |  |
| CN(C)C(=O)Nc1cccc(-c2ccc(N(C)C)cc2)c1 | inactive | inactive |  |  |
| C=C(C)C1CC(O)C(C)C12CC(O)C1(C)OC1C2O (stereo not given) | inactive | inactive |  |  |
| COC1=CC(=O)O/C1=C(/OC)[C@@H]1O[C@H]1c1ccccc1 | inactive | inactive |  |  |
| Cn1cc(-c2ccc(S(=O)(=O)n3ccc(/C=C/C(=O)Nc4ccccc4N)c3)cc2)cn1 | inactive | inactive |  |  |
| CCC(CC)C(=O)OC12C(OC(=O)C(C)C)C(C)C3(O)C(C=C(CO)CC4(O)C(=O)C(C)=CC43)C1C2(C)C (stereo not given) | inactive | inactive |  |  |
| O[C@@](Cc1ncc(CC2(C(F)(F)F)CC2)[nH]1)(c1ccc(-n2cccn2)cc1)C(F)(F)F | inactive | inactive |  |  |
| CCC(C)/C=C(C)/C=C/C1=CC2=C(Cl)C(=O)C(C)(OC(C)=O)C(=O)C2(O)C(OC)O1 (stereo not given) | 28.2 µM (active) | 11.2 µM (active) |  |  |
| CCCCC1CCC(c2nc(-c3ccncc3)no2)CC1 (stereo not given) | inactive | inactive |  |  |
| CC(=O)O[C@H]1[C@@]2(O)C[C@H](C)[C@H](OC(=O)c3ccccc3)[C@@H]2[C@@H](OC(=O)CO)[C@]2(OC(C)=O)C[C@H]3C(=O)C(C)(C)C[C@@H]3[C@@]1(C)[C@H]2OC(C)=O | inactive | inactive |  |  |

| SMILES | Potency [1] | Potency [2] | activity change, negative = inhibition [1] | activity change, negative = inhibition [2] |
| --- | --- | --- | --- | --- |
| C[C@H]1[C@H](/C=C/c2ccc(-c3ccccc3C#N)cn2)[C@@H]2[C@@H](C)OC(=O)[C@@H]2C[C@@H]1C | inactive | inactive |  |  |
| CC(C)c1c(O)ccc2c1CC[C@H]1C(C)(C)CCC[C@]21C | 14.1 µM (active) | 22.4 µM (active) |  |  |
| C=C(C)C(=O)O[C@H]1[C@H]2C(=C)C(=O)O[C@@H]2/C=C(\CO)CC/C=C(/C=O)[C@@H]1O | inactive | inactive |  |  |
| CC1(CO)CC(O)[C@]2(C(=O)O)CCC34CC3(C=CC3[C@]5(C)C(CC[C@]34C)C(C)(CO)[C@@H](O)[C@H](O)[C@@H]5O)C2C1 (stereo not given in full) | inactive | inactive |  |  |
| O=C(C1CCCCC1)N(CCN1CCN(c2ccccc2O)CC1)c1ccccn1 | inactive | inactive |  |  |
| C=C1C(=O)O[C@@H]2/C=C(\CO)CC/C=C(/C=O)C[C@@H](O)[C@@H]12 | inactive | inactive |  |  |
| Cc1[nH]c(/C=C2\C(=O)Nc3cc(-c4ccccc4)ccc32)c(C)c1CCC(=O)O | 1.78 µM (active) | 2.24 µM (active) |  |  |
| COc1ccc(C[C@H]2COC(=O)[C@@H]2Cc2ccc(O[C@@H]3O[C@H](CO)[C@@H](O)[C@H](O)[C@H]3O)c(OC)c2)cc1OC | inactive | inactive |  |  |
| CC(=O)OC(C)(C)/C=C/C(=O)[C@](C)(O)[C@H]1C(O)C[C@@]2(C)[C@@H]3CC=C4[C@@H](C=C(O[C@@H]5O[C@H](CO)[C@@H](O)[C@H](O)[C@H]5O)C(=O)C4(C)C)[C@]3(C)C(=O)C[C@]12C (stereo not given in full) | inactive | inactive |  |  |
| O=C(Nc1ccccc1C(=O)Nc1ccc(CCO)cc1)c1ccc([N+](=O)[O-])cc1 | inactive | inactive |  |  |
| O=c1nc(-c2ccccn2)sc2ccccc12 | inactive | inactive |  |  |
| Cn1c(=O)c2c(ncn2Cc2ccc(C(C)(C)C)cc2)n(C)c1=O | inactive | inactive |  |  |
| CC(CCC1(O)OC2CC3C4CC=C5CC(O[C@@H]6O[C@H](CO)[C@@H](O[C@@H]7O[C@@H](C)[C@H](O)[C@@H](O)[C@H]7O)[C@H](O)[C@H]6O[C@@H]6O[C@@H](C)[C@H](O)[C@@H](O)[C@H]6O)CCC5(C)C4CCC3(C)C2C1C)CO[C@@H]1O[C@H](CO)[C@@H](O)[C@H](O)[C@H]1O (stereo not given in full) | inactive | inactive |  |  |
| COc1cc(F)c(F)c(Nc2ccc(I)cc2F)c1NS(=O)(=O)C1(CC(O)CO)CC1 (stereo not given) | inactive | inactive |  |  |
| CC(=O)NC(C)c1cnc(-c2cnc(Oc3ccc(OC(C)C)cc3)s2)s1 (stereo not given) | inactive | inactive |  |  |
| COc1cc2nc(N3CCN(C(=O)COc4c(OC)cccc4C(C)C)CC3)nc(N)c2cc1OC | inactive | inactive |  |  |
| O=C(NCCN1CCOCC1)c1cc2c(Oc3ccc(NC(=O)C4(C(=O)Nc5ccc(F)cc5)CC4)cc3)ccnc2[nH]1 | inactive | inactive |  |  |
| CN1CCN(C(=O)CN[C@@H]2C[C@H]2c2ccc(OCc3ccccc3)cc2)CC1 | inactive | inactive |  |  |
| O=C(CN1C2=NCCN2c2ccccc21)c1ccc(-c2ccccc2)cc1 | inactive | inactive |  |  |
| O=C(O)CCc1nccc2c1[nH]c1ccccc12 | inactive | inactive |  |  |
| O=C(COc1ccc(C(=O)c2ccccc2)cc1)NC1CCN(Cc2ccccc2)CC1 | inactive | inactive |  |  |
| CN1CCN(Cc2ccc(NC(=O)Cc3ccc(Oc4cc(NC(=O)C5CC5)ncn4)cc3)cc2C(F)(F)F)CC1 | inactive | inactive |  |  |

| SMILES | Potency [1] | Potency [2] | activity change, negative = inhibition [1] | activity change, negative = inhibition [2] |
| --- | --- | --- | --- | --- |
| CC(C)(C)c1ccc(NC(=O)N2CCN(c3ncccc3Cl)CC2)cc1 | inactive | inactive |  |  |
| COc1cc(N(C)CCN(C)C)c(N)cc1Nc1nccc(-c2cn(C)c3ccccc23)n1 | inactive | inactive |  |  |
| CCNC(=O)C#Cc1ccc2c(C(=Nc3ccc(CN(C)C)cc3)c3ccccc3)c(O)[nH]c2c1 | inactive | inactive |  |  |
| O=S(=O)(Nc1ccccc1N1CCCCC1)c1ccc(Cl)s1 | inactive | inactive |  |  |
| Cc1nc(Nc2cnn(C3CCNCC3)c2)nc2c1N(C)C(=O)c1cc3ccccc3cc1N2C | inactive | inactive |  |  |
| C[C@@H]1O[C@@H](O[C@H]2[C@@H]3C=CO[C@@H](O[C@@H]4O[C@H](CO)[C@@H](O)[C@H](O)[C@H]4O)[C@@H]3[C@@]3(CO)O[C@@H]23)[C@H](O)[C@H](OC(=O)/C=C/c2ccccc2)[C@H]1O | inactive | inactive |  |  |
| O=[N+]([O-])c1ccc(Oc2ccc3c(c2)CCC(c2ccccc2)O3)nc1 (stereo not given) | inactive | inactive |  |  |
| Nc1nc2c(ncn2C2OC3COP(=O)(O)OC3C2O)c(=O)[nH]1 (stereo not given) | inactive | inactive |  |  |
| Cc1ccc(C2(C(=O)N3CCC(n4nc(-c5ccccc5)oc4=O)CC3)CC2)cc1 | inactive | inactive |  |  |
| CC(C)/C=C1\NC(=O)C(C(C)C)n2c1nc1ccccc1c2=O (stereo not given) | inactive | inactive |  |  |
| CC1(C)CC[C@]2(C(=O)O)CC[C@]3(C)C(=CCC4[C@@]5(C)C[C@@H](O)[C@H](O)C(CO)(CO)C5CC[C@]43C)C2[C@@H]1O (stereo not given in full) | inactive | inactive |  |  |
| C=C1C(=O)O[C@@H]2C[C@]3(C)[C@@H](CCC(C)O)[C@@H]3C[C@H]12 (stereo not given in full) | inactive | inactive |  |  |
| CCn1c(-c2nonc2N)nc2c(C#CCO)ncc(OCCCN)c21 | inactive | inactive |  |  |
| COc1ccccc1C(=O)Nc1cccc(NC(=O)c2cccc(C)c2)c1 | inactive | inactive |  |  |
| NS(=O)(=O)c1ccc(N2CCN(CC[C@@H]3OCCc4ccccc43)CC2)cc1 | inactive | inactive |  |  |
| CC(=O)O[C@H]1CC(C)(C)CC2[C@]13CO[C@@]21CCC2[C@@]4(C)CC[C@H](O[C@@H]5OC[C@H](O[C@@H]6O[C@H](CO)[C@@H](O)[C@H](O)[C@H]6O[C@@H]6OC[C@@H](O[C@@H]7O[C@H](CO)[C@@H](O)[C@H](O)[C@H]7O)[C@H](O)[C@H]6O)[C@H](O)[C@H]5O[C@@H]5O[C@H](CO)[C@@H](O)[C@H](O)[C@H]5O)[C@@](C)(CO)C4CC[C@@]2(C)[C@]1(C)C[C@H]3O (stereo not given in full) |  |  | 0.509% [at 19.1 µM] | -9.67% [at 10.7 µM] |
| Cc1nc(Nc2ccc(F)cc2)nc(N2CCc3ccccc3C2C)c1C (stereo not given) | inactive | inactive |  |  |
| CN(C)CCOc1cc(NS(=O)(=O)c2c(Cl)cc(C(F)(F)F)cc2Cl)ccc1Cl | 5.62 µM (active) | inactive |  |  |
| O=C(Nc1nc2ccc([N+](=O)[O-])cc2s1)C1CCCCC1 | inactive | inactive |  |  |
| CC(NCCCc1cccc(C(F)(F)F)c1)c1cccc2ccccc12 (stereo not given) | inactive | inactive |  |  |
| CC1(C)CC[C@]2(C(=O)O)[C@H](O)C[C@]3(C)C(=CCC4[C@@]5(C)CC[C@H](O[C@@H]6O[C@H](CO[C@@H]7OC[C@H](O)[C@H](O)[C@H]7O[C@@H]7OC[C@H](O)[C@H](O)[C@H]7O)[C@@H](O)[C@H](O)[C@H]6O)C(C)(C)C5CC[C@]43C)[C@@H]2C1 (stereo not given in full) | inactive | inactive |  |  |
